From the supplement of paper PMC3334620
Whole data set: some 33,000 sequences, median “E-score (-0.5 to 0.5)” near -0.021, cut for the highest 2% near 0.32. Only a selection was taken, and the highest values are over-represented in it overall.

Target: T1, Zap1 (UniProt P47043)
T1 sequence: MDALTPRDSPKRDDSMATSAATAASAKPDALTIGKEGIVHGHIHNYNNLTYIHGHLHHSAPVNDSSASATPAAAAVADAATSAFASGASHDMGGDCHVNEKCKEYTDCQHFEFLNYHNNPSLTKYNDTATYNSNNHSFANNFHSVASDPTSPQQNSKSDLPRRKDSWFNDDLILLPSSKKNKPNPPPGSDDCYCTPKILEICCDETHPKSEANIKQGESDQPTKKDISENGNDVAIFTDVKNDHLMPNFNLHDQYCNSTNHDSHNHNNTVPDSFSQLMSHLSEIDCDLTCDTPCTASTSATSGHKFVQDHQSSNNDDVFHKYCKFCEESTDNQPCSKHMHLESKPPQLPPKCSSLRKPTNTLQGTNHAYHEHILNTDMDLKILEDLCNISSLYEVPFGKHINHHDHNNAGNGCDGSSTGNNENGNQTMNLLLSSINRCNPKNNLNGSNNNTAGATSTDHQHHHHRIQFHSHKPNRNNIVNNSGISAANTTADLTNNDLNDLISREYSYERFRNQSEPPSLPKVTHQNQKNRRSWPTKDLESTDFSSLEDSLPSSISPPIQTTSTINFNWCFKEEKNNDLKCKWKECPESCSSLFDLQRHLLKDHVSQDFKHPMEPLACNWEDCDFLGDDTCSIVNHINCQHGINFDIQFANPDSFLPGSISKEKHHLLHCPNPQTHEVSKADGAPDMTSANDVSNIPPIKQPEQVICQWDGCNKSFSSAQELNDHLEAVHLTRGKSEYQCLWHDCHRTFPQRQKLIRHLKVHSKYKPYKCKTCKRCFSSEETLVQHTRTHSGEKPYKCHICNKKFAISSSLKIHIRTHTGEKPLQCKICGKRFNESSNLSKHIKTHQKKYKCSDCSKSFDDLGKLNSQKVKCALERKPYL
Experiment: PBM E-score (8-mer binding enrichment) (E-score (-0.5 to 0.5)); higher = stronger / more preferred TF binding
Settings: protein concentration: 200 nM; construct: GST-full length
Protocol: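 Universal 'all 10-mer' protein binding microarrays (Agilent AMADID 015681) probed with GST-tagged S. cerevisiae TFs (full-length or DBD) made by in vitro transcription/translation (PURExpress), about 100-200 nM. Bound TF was detected with fluorescent anti-GST. Each ungapped 8-mer (which stands for itself and its reverse complement) is scored by the PBM enrichment score (E-score), a modified Wilcoxon-Mann-Whitney statistic from -0.5 to +0.5, computed with the Universal PBM Analysis Suite. Scale: above 0.35 generally sequence-specific binding.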

| Sequence | PBM E-score |
| --- | --- |
| CACGGTCA | 0.262 |
| CATACCCC | 0.348 |
| CCCCTCGG | 0.34 |
| AAAGGGTA | 0.415 |
| AGCAAAAG | -0.146 |
| CTCGTAAG | 0.215 |
| GCTTTACA | -0.0896 |
| GAAAAGAC | 0.0296 |
| CTAGCTCA | -0.147 |
| AGTAGTCA | -0.276 |
| AACCTAGT | 0.161 |
| AAGGGGTC | 0.264 |
| ATGTTAAG | -0.0536 |
| AATCAGTC | -0.107 |
| ACGCGAAG | 0.0536 |
| AGCCCTAA | -0.00909 |
| AACGAATA | -0.00355 |
| CAATACCC | 0.214 |
| GAGTCAGA | -0.157 |
| AACCCTCA | 0.383 |
| TAACCTCA | 0.418 |
| AAGGTTGT | 0.384 |
| TTAATGAA | 0.187 |
| GGGGTCAA | 0.266 |
| CGTTAAAC | 0.21 |

| Sequence | PBM E-score |
| --- | --- |
| GCTGGTCA | 0.0223 |
| AGCCTCTA | -0.101 |
| AGAGTCAT | -0.0584 |
| CATGTGCA | 0.0255 |
| AGTTGTAC | 0.146 |
| AGGGTCGC | 0.364 |
| CACGGGGA | -0.219 |
| CCCAATTC | 0.157 |
| AAATGGCT | 0.00044 |
| ACCCCTGA | 0.28 |
| AGTAACCG | 0.355 |
| CAAGGGTA | 0.398 |
| AACCGGTT | 0.348 |
| GCTTAAAC | -0.0479 |
| ACCTAACC | 0.269 |
| AACACAGT | -0.00444 |
| CACCATAA | 0.0248 |
| AGGGGTAG | 0.312 |
| AAAGGTCC | 0.245 |
| AACCACCA | 0.273 |
| CACTAGCA | -0.00655 |
| GCAAGATA | 0.0727 |
| TAAGGGCA | -0.0345 |
| CCCCACCG | 0.163 |
| ACACTTGG | 0.0219 |

| Sequence | PBM E-score |
| --- | --- |
| GTTGGGAA | 0.0568 |
| ATTTAACA | -0.0688 |
| TGACCAAA | 0.28 |
| GTACCTTA | 0.265 |
| CACCTTAA | 0.207 |
| GACCCTCA | 0.189 |
| AGCTCTCG | -0.212 |
| CTGAAGTA | 0.0214 |
| AATGACCA | 0.334 |
| AAATATAT | 0.224 |
| CCACAAGG | 0.33 |
| AACCTATG | 0.258 |
| CGCGATGA | 0.181 |
| GCAGCCCC | -0.0536 |
| TAACCCTA | 0.462 |
| CTTTAACA | 0.123 |
| ATCTGCTG | -0.184 |
| ACTGAATA | -0.0283 |
| AACCCTAG | 0.408 |
| AGCCTACT | -0.212 |
| CACCCGGA | 0.235 |
| AAGGTCAG | 0.32 |
| CCCCTGAC | 0.113 |
| CAACCCGA | 0.355 |
| ATGTCATC | -0.123 |

| Sequence | PBM E-score |
| --- | --- |
| ACAATGGA | 0.159 |
| ATAACCGC | 0.459 |
| CGACAGCG | -0.154 |
| AAGACCGC | 0.0669 |
| AACCTTGG | 0.274 |
| ATGGGTCG | 0.0454 |
| ATTTCTGG | 0.0521 |
| AAGATAGC | -0.144 |
| ACAAGGGG | -0.128 |
| GCCCTACC | 0.0168 |
| ACGTTACA | -0.0394 |
| AACCATGC | 0.156 |
| ACCGCAAT | 0.319 |
| GGTGACCA | 0.283 |
| CAATTGAC | -0.0961 |
| AATTAATA | 0.332 |
| CCCTACGC | -0.17 |
| TGGGTCAA | 0.0925 |
| CTGCCAGA | -0.0969 |
| CACCACTG | -0.0127 |
| CGGGTCAC | 0.374 |
| GGAGGTCA | 0.136 |
| CTCTACGA | -0.0991 |
| CGTTATCA | 0.0155 |
| AGTTATGC | 0.0469 |

| Sequence | PBM E-score |
| --- | --- |
| AGAACCAA | 0.148 |
| CCAACCAC | 0.256 |
| CGGCGTTA | 0.0618 |
| ACATTCTC | -0.0126 |
| ACGTTGAG | -0.0801 |
| CGGAACCG | 0.169 |
| AAGACCAC | 0.0451 |
| CAGCAGCA | -0.198 |
| GAAGACCC | 0.236 |
| AGGGTTGC | 0.46 |
| AAACCCTT | 0.272 |
| GTGACGCA | 0.0591 |
| CCAGAACA | -0.00016 |
| CAACCAAA | 0.213 |
| GGTGGTAA | 0.274 |
| ACCACCCT | 0.352 |
| ACAAAGAA | 0.178 |
| AATGGTTC | 0.246 |
| CATAGAGC | -0.238 |
| GAGTAGGA | -0.289 |
| CGGCGCAG | -0.253 |
| GGTACCCA | 0.411 |
| GGCAGACC | -0.192 |
| CAATGAGC | -0.126 |
| GGTAGACA | -0.0227 |

| Sequence | PBM E-score |
| --- | --- |
| CAACCCCA | 0.42 |
| CCACCCTA | 0.327 |
| AAGTTACT | -0.0263 |
| ACCCATTG | 0.166 |
| GGTATCAC | 0.0481 |
| ACGTAACT | 0.0456 |
| GCATGACC | 0.234 |
| AAAATGTG | -0.0329 |
| GAGTGTCA | 0.035 |
| ACCCTGGG | 0.376 |
| TAAGGTCA | 0.341 |
| AAGGGTGC | 0.134 |
| AGCCCTAG | -0.14 |
| AATTCGAG | -0.131 |
| AAGGTTAA | 0.415 |
| CTTAACAC | 0.0174 |
| GTCAGAAC | 0.0394 |
| GGTCACGA | 0.391 |
| AAGTTGTA | 0.112 |
| ATCGTTCA | 0.092 |
| AGGCTGGA | -0.23 |
| ACACTTAT | -0.101 |
| CAGATTAC | 0.0563 |
| ATGACCCG | 0.269 |
| ACCCCATG | 0.255 |

| Sequence | PBM E-score |
| --- | --- |
| GCGTAAGC | -0.239 |
| CTGGGGTA | 0.269 |
| GGTTAAAA | 0.385 |
| TCGCCACA | -0.04 |
| CTTCTACA | -0.0296 |
| AGCGGTTG | 0.216 |
| AGCCTAAT | -0.212 |
| AGACCCTG | 0.253 |
| AGTGATGA | -0.0675 |
| CAGCTAAA | 0.0244 |
| GAGGGTAC | 0.374 |
| GCCTCAAA | 0.00889 |
| GAGACCAC | 0.15 |
| TAGTGCCA | -0.18 |
| CTTCAGTA | 0.0193 |
| CGTGGTTC | 0.185 |
| CAGGGTGC | 0.0059 |
| ATTTGTCC | -0.0674 |
| CACCTTAG | 0.245 |
| CCCTACAA | 0.33 |
| CTAACCAG | 0.146 |
| ACCCGTAA | 0.333 |
